SARS PLP yeast: SARS-CoV PLP inhibition in yeast; S. cerevisiae expressing SARS-CoV PLpro, growth rescue; Potency, µM (titrated, usually from 32.9 µM), for inactives: top-dose activity, positive = growth rescue, usual class: activators; 330,000 compounds, 0.19% hits; AID 485353; further: potency means the concentration at half of the fitted maximal effect; 0% is about no effect; nearly all actives have a fitted effect of over 55% in size
NS1 function inh: influenza NS1 inhibition; Potency, µM (highest dose often 46.1 µM), for the others: at the top dose activity, positive = more growth; 270,000 compounds, 0.4% hits; AID 2326; further: potency means the concentration at half of the fitted maximal effect; actives are rising curves; nearly all actives have a fitted effect of over 50% in size
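Recovery from NS1-induced slow growth read by OD600 in budding yeast switched to galactose assay medium (pH 6.0, -URA) at 1:100 dilution. Compound 23 nl per well; the matching strain lacking NS1 serves as control.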
Shiga inhibitor: blocks Shiga toxin action in Vero cells; Vero cells, Shiga toxin protein synthesis inhibition reporter; inhibition, % at 38.7 µM; 290,000 compounds, 9.2% hits; AID 2315; in the data active means inhibition mostly above about 28%, no sharp cut-off; inactive means mostly below about 43%; further: 0% is about no effect
Cycloheximide cs: counter-screen for Shiga toxin inhibitors: cycloheximide protein synthesis inhibition | cell reporter, cycloheximide protein synthesis inhibition counterscreen | max response, % | 300,000 compounds, 12% hits | AID 2314; in the data active means max response mostly above about 13%, no sharp cut-off; inactive means mostly below about 14%; further: read at 38.3 µM for the half of the compounds with a filed dose; 0% is about no effect
Starred values were filed as active, the others as inactive; ? = inconclusive; . = no result shown; [ ] = another dose, or the depositor's remark. This is a sample that favours compounds with a hit; in the whole collection about 12% have one here. Unless noted, the call rests on the fitted dose curve.

SMILES	SARS PLP yeast	NS1 function inh	Shiga inhibitor	Cycloheximide cs
CC1(C)NC(=O)N(CC(=O)OCC(=O)Nc2sccc2C#N)C1=O	2%	.	-6	10
c1ccc(NC2=Nc3ccccc3CS2)cc1	8%	-3%	99*	31*
CC(C)(C)c1cc(C(=O)NNC(=O)c2ccc(C(F)(F)F)cc2)no1	-1%	-4%	-16	-1
CSCC(=O)N1CCC(n2nccc2NC(=O)c2ccc3c(c2)OCO3)CC1	-4%	-2%	62*	36*
CC1(c2cc(F)ccc2F)NC(=O)N(CC(=O)Nc2cccc(S(=O)(=O)N3CCCC3)c2)C1=O (stereo not given)	0%	.	.	.
CCCOc1ccc(/C=N/Nc2ccccc2[N+](=O)[O-])c(O)c1	-12%	-5%	74*	58*
NC(N)=NC(N)=Nc1ccc(SC(F)(F)F)cc1	6%	-9%	-8	-4
O=C(O)CC(NC(=O)C1c2ccccc2Oc2ccccc21)c1ccc(Cl)cc1 (stereo not given)	3%	4%	5	14
C/C(=N\N1CCN(c2ccccc2)CC1)c1ccccc1O	0%	-8%	33	23*
O=S(=O)(c1ccccc1)c1nc(Nc2cccc(O)c2)sc1Cl	-4%	-21%	-10	-6
COCCn1nnnc1C(c1cccs1)N1CCN2CCCC2C1 (stereo not given)	0%	-3%	54*	14*
O=C(CSc1n[nH]c(=O)[nH]c1=O)NC1CC1	-3%	.	-16	-2
O=C(/C=C/c1ccc(O)cc1)c1ccccc1	-2%	-58%	75*	39*
CCn1nnc(NC(=O)COc2ccc([N+](=O)[O-])cc2)n1	0%	-3%	23	19*
O=C(/C=C/c1ccc2c(c1)OCO2)NCc1ccncc1	0%	8%	31	11
c1ccc(CSCc2nc3ccccc3[nH]2)cc1	-21%	-19%	74*	62*
Brc1ccc(-c2noc(CCc3ccccc3)n2)o1	3%	-69%	84*	17*
O=C(Nc1ccc(C(=O)Oc2ccccc2)c(O)c1)c1ccccc1	-7%	.	82*	28*
COc1ccc(C(=O)CN2Cc3ccccc3C2=N)cc1	-6%	5%	88*	30*
COc1ccc(NC(C)=O)cc1S(=O)(=O)NC(Cc1ccccc1)C(=O)NCc1ccccc1C (stereo not given)	-1%	1%	10	16*
CCC(=O)Nc1ccc(C(=O)Nc2cccc(C)n2)cc1	0%	-2%	62*	35*
O=C(Cc1ccccc1)Nc1ccc2[nH]ncc2c1	2%	10%	23	21*
Clc1ccc(OCc2cn3cccnc3n2)c2ncccc12	?	-10%	101*	35*
CCN(C(=O)COC(=O)c1cc(OC)ccc1Br)C1CCS(=O)(=O)C1 (stereo not given)	1%	.	.	.
O=C(Cn1ncc(N2CCOCC2)c(Br)c1=O)c1ccc(Cl)cc1	1%	-2%	80*	35*
SMILES	SARS PLP yeast	NS1 function inh	Shiga inhibitor	Cycloheximide cs
CCc1nc(SCc2ccc(Br)cc2)n[nH]1	-5%	-33%	116*	26*
Cc1ccc2cc(NC(=O)CC(CC(=O)O)c3ccccc3)ccc2n1 (stereo not given)	0%	1%	-6	-2
O=C(c1ccco1)N1CCN(c2nc3ccccc3n3nnnc23)CC1	-14%	3%	36*	24*
CC(=O)NC1=NN(C(C)=O)C(C)(c2ccco2)S1 (stereo not given)	-7%	-30%	59*	43*
Cc1ccc(N=Cc2ccc[nH]2)c(O)c1	-17%	-10%	98*	44*
CSc1nc(-c2ccc(Cl)cc2)nn1C(=O)c1ccccc1	-33%	1%	112*	24*
O=C(C1CC1)N1CCc2cc(Br)cc(S(=O)(=O)NCc3ccccn3)c21	1%	-5%	-3	-3
O=C(O)c1ccc(S(=O)(=O)N[C@H](Cc2ccc(O)cc2)C(=O)O)cc1	4%	.	16	-7
CCCCNC(C(=O)Nc1ccc(Cl)c([N+](=O)[O-])c1)c1ccccc1 (stereo not given)	-22%	-13%	-6	-3
CS(=O)(=O)N(CC(=O)N1CCCCCC1)c1ccc2c(c1)OCCO2	-3%	4%[9.22 µM]	-2	-3
Clc1ccc(-c2cn3c(n2)SCC3)cc1	-4%	.	162*	38*
O=C(NC(C(=O)N/N=C/c1ccncc1)c1n[nH]c(=O)c2ccccc12)c1ccccc1 (stereo not given)	2%	-5%	0	-1
c1ccc(-c2nc3nc4ccccc4nc3n2Cc2ccco2)cc1	-11%	-81%	137*	82*
O=C1CC(c2ccccc2)Oc2cc(O)ccc21 (stereo not given)	-6%	-5%	32	7
COc1ccc(C(=O)c2sc(Nc3ccccc3)nc2N)cc1OC	1%	1%	-7	1
O=C(NCc1nc2ccccc2[nH]1)c1cccc(S(=O)(=O)N2CCCCC2)c1	0%	-1%	-11	-2
Oc1ccc(-c2nc3ncccn3c2Nc2ccc3c(c2)OCO3)cc1	3%	4%	-22	-4
C#CCNC(=O)C1=C[C@@H](C2CC2)C[C@@H](OCc2ccc(CO)cc2)O1	-1%	0%	-2	1
COc1ccc(NS(=O)(=O)c2ccc(S(=O)(=O)N(C)C)cc2)cc1S(N)(=O)=O	0%	.	-5	1
Nc1c(Cl)ncnc1N/N=C/c1ccncc1	-1%	2%	-4	12
Oc1ccccc1OCc1nc2ccccc2s1	-6%	-6%	143*	35*
Cc1cc(C(=O)N/N=C/c2cccc([N+](=O)[O-])c2O)n[nH]1	-21%	-30%	20	18*
Nc1ccc(O)c2c1C(=O)c1ccccc1C2=O	-33%	3%	36*	22*
O=C(O)CCn1cc(C2CC(c3ccccc3)=NN2c2ccccc2)c(-c2ccccc2)n1 (stereo not given)	-1%	-23%	17	0
CC(C)(C)c1cc(C(C)(C)C)c2oc(=O)c(-c3nc4ccc(C(=O)O)cc4[nH]3)cc2c1	1%	.	.	.
SMILES	SARS PLP yeast	NS1 function inh	Shiga inhibitor	Cycloheximide cs
Cc1ccc(Cn2ncn(-c3ccccc3)c2=O)cc1	-1%	2%	30	19*
Cc1cc(C(=O)OCC(=O)Nc2ccc(F)cc2F)c(C)o1	-4%	-18%	14	17*
CCOC(=O)/C(=N/Nc1ccccc1)N1CCCc2ccccc21	?	17%	16	1
CC(=O)N=C1SC2CS(=O)(=O)CC2N1Cc1ccc(C)cc1 (stereo not given)	1%	1%	-9	-1
COc1ccc(C(=O)n2nc(C)cc2Nc2ccccc2)cc1	-28%	-7%	72	43*
O=C(COc1ccc(Br)cc1)Nc1ccc([N+](=O)[O-])cn1	-4%	5%	-10	-3
CN(C(=O)c1ccccc1C(=O)OCC(=O)c1ccc(Br)cc1)c1ccccc1	-4%	.	.	.
O=C(CNC(=O)c1ccc(N2CCCC2=O)cc1)Nc1ccc(F)c(F)c1F	2%	.	.	.
Cc1ccc(Nc2nc3ccccc3n3cnnc23)cc1C	0%	-2%	31*	37*
COc1ccc(-c2nc(NC(=O)Cn3c(=O)oc4ccccc43)sc2C)cc1	-52%	7%	-4	-2
CCSc1nnc(NC(=O)c2ccc3c(c2)OCO3)s1	-3%	-1%	67*	45*
CCc1ccc(CNC(=O)CCCC(=O)n2nc(C)c3ccccc32)cc1	-6%	?	-9	-4
CC(NC(=O)c1ccccc1NS(=O)(=O)c1ccc(CCC(=O)O)cc1)c1ccccc1 (stereo not given)	-4%	22%	-3	-3
O=C(COC(=O)c1ccc(F)cc1F)NC(=O)Nc1ccc2c(c1)OCCO2	2%	.	.	.
CSc1ccccc1OCc1cc(C(=O)N(C)CCn2nc(C)cc2C)no1	-3%	-17%	30*	31*
Cc1cc(C(=O)CN2C(=O)NC3(CCCCC3)C2=O)c(C)n1Cc1ccc2c(c1)OCO2	-5%	-12%	96*	27*
c1coc(CNc2nc(-c3ccncc3)cs2)c1	-20%	-9%	72*	36*

High-throughput results deposited in PubChem by National Center for Advancing Translational Sciences (NCATS).
